# An excerpt weighted towards active compounds, which were near 3.1% of everything screened.
# pPAFAH FP inh: pPAFAH enzyme inhibitors, primary screen, biochemical, fluorescence polarization, human; Platelet-activating factor acetylhydrolase (Homo sapiens), Q13093; recombinant pPAFAH, FP-rhodamine probe fluorescence polarization; 330,000 compounds, 1.5% hits; inhibition, % at 3.39 µM; AID 463082, 2010;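 active = inhibition above the mean inhibition across the screen plus 3 SD, cut at about 25% in these data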;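 also: inhibitors block binding of the rhodamine activity-based probe so polarization drops; 0% = enzyme with DMSO and 100% = wells lacking pPAFAH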
# PAFAH1B3 FP inh: PAFAH1B3 enzyme inhibitors, primary screen, biochemical, fluorescence polarization, human | Platelet-activating factor acetylhydrolase IB subunit alpha1 (Homo sapiens), Q15102 | recombinant PAFAH1B3, FP-rhodamine probe | inhibition, % at 3.39 µM | 340,000 compounds, 0.28% hits;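 active = inhibition above the screen-wide average of all tested compounds plus 3 SD, cut at about 25% in these data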;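 also: 0% = enzyme with DMSO only and 100% = wells lacking PAFAH1B3 protein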
# PAFAH2 inh: PAFAH2 enzyme inhibitors, primary screen, biochemical, fluorescence polarization, human | recombinant PAFAH2, FP-rhodamine activity probe | inhibition, % at 3.39 µM | 340,000 compounds, 0.99% hits | Platelet-activating factor acetylhydrolase 2, cytoplasmic (Homo sapiens), Q99487;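 active = inhibition above the mean over all tested compounds plus 3 SD, cut at about 30% in these data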;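 also: inhibitors block probe labeling of enzyme so polarization drops; 0% = enzyme with DMSO and 100% = wells lacking PAFAH2 protein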
# PAFAH1B2 inh: PAFAH1B2 enzyme inhibitors, primary screen, biochemical, fluorescence polarization, human | Platelet-activating factor acetylhydrolase IB subunit alpha2 (Homo sapiens), P68402 | recombinant PAFAH1B2, FP-rhodamine activity probe | inhibition, % at 3.39 µM | 340,000 compounds, 1.2% hits | AID 492953, 2010;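 active = inhibition above the mean of all tested compounds plus 3 SD, cut at about 24% in these data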;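 also: 0% = enzyme with DMSO and 100% = wells lacking PAFAH1B2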
# Rin1-Abl PPI inh: inhibitors of Rin1-Abl protein binding, primary screen, biochemical, TR-FRET; inhibition, % at 7.35 µM; 360,000 compounds, 0.4% hits; AID 588664, 2011; in the data active = inhibition above about 5%, passing the limit was not always enough
# E coli Lon inh: inhibitors of E. coli Lon protease, primary screen, biochemical, fluorescence polarization | P0A9M0 | purified E. coli Lon protease | inhibition, % at 7.94 µM | 360,000 compounds, 0.42% hits | AID 602123, 2011; in the data active = inhibition above about 13%, passing the limit was not always enough;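 also: 0% = enzyme with probe and DMSO and 100% = no enzyme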
# Target sequence (P0A9M0 whole entry, looked up): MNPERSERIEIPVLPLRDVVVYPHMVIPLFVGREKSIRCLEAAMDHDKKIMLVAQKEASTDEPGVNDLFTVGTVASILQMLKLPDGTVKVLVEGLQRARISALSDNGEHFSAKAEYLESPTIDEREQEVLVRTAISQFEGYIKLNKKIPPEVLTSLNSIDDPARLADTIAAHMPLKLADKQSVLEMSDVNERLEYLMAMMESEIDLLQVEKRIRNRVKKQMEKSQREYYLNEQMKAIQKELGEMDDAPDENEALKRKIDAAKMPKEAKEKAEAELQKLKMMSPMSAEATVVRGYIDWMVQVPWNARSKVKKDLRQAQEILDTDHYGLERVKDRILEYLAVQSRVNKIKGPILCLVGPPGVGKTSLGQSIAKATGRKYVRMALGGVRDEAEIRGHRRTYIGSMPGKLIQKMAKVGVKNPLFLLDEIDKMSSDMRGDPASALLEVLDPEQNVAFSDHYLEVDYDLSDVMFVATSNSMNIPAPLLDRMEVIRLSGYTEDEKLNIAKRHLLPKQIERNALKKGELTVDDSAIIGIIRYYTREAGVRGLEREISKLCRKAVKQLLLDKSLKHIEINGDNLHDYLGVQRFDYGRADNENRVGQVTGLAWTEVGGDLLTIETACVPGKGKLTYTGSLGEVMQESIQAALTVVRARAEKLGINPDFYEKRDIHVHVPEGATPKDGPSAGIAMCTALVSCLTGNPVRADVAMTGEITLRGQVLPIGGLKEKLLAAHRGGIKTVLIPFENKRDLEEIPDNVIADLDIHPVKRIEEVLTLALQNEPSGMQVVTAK
# pPAFAH confirm: pPAFAH (PLA2G7) enzyme inhibitors, confirmation, biochemical, fluorescence polarization, human | inhibition, % at 3.39 µM | 2,300 compounds, 72% hits | shares compounds with pPAFAH FP inh | recombinant pPAFAH, FP-Rh probe fluorescence polarization | AID 463230, 2010;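 active = mean inhibition of the triplicate above the hit cutoff set for the earlier primary screen, cut at about 25% in these data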;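 also: 0% = enzyme with DMSO and 100% = wells lacking pPAFAH enzyme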
# Active calls of the source: *; . = no result shown.
SMILES,pPAFAH FP inh,PAFAH1B3 FP inh,PAFAH2 inh,PAFAH1B2 inh,Rin1-Abl PPI inh,E coli Lon inh,pPAFAH confirm
COc1cc2nc(Nc3ccc(C)c(C)c3)nc(N)c2cc1OC,7,16,5,7,11,-3,.
CN(C)CCNC(=O)CN1C(=O)CSc2ccc(S(=O)(=O)N3CCCCC3)cc21,3,-1,0,-6,3,-3,.
O=C(c1cc(COc2ccc3c(c2)CCCC3)on1)N1CCCC1,6,5,0,8,2,0,.
CCC(CO)Oc1cc(NCc2ccccc2)c2ncn(C(C)C)c2c1 (stereo unspecified),7,11,-5,4,1,-8,.
Cc1ccc(NCC(=O)N2CCN(S(=O)(=O)c3ccccc3)CC2)cc1F,.,8,9,0,0,1,.
CCCCCCCCOC(=O)C1=C(C)Nc2nnnn2C1c1cccs1 (stereo unspecified),2,-6,3,6,4,6,.
Cc1ccc(-c2cc(-c3ccco3)c(C#N)c(=O)[nH]2)cc1,35*,13,23,7,0,21,21
CC1=C(C(=O)Nc2ccc(C(=O)N3CCN(c4cccc(Cl)c4)CC3)cc2)SCCO1,42*,0,4,0,0,-11,24
CC(=O)Nc1cccc(NC(=O)CCN2C(=O)c3ccccc3S2(=O)=O)c1,53*,3,4,-1,-1,-3,3
CCOc1ccc(-n2ccnc2)nn1,45*,6,-8,1,-1,-8,4
N#Cc1c(NC(=O)c2ccccc2Cl)n(Cc2ccccc2)c2nc3ccccc3nc12,38*,63*,64*,53*,8,-50,35*
Oc1cccc(C=Nc2cccc3ccccc23)c1O,76*,28*,27,9,3,-8,8
CC(C)c1cc(C(C)C)c(S(=O)(=O)N2CCNCC2)c(C(C)C)c1,-2,-1,-4,2,1,13,.
Cc1cccc(NS(=O)(=O)c2ccc3[nH]c(=O)oc3c2)c1C,68*,12,3,-3,0,-9,70*
CCOc1ccc(S(=O)(=O)N2CCCCC2)cc1NC(=O)CC1OC(=O)c2ccccc21 (stereo unspecified),0,-1,9,-5,0,-3,.
CCc1cc(=O)oc2cc(C)c(CN3CCCCC3)c(O)c12,47*,4,5,0,-4,4,9
CC(C)(C)n1nnnc1C1c2ccccc2C(=O)N1CCc1c[nH]c2ccccc12 (stereo unspecified),.,.,.,.,.,-1,.
Cc1ccccc1N/N=C/c1sc(=O)n(Cc2cccc(C(=O)O)c2)c1Cl,35*,10,10,9,0,-2,25*
O=C(O)c1ccc(N/N=C/c2ccc(-c3cc(Cl)ccc3Cl)o2)cc1,37*,17,20,13,2,-10,56*
O=C(COC(=O)CNC(=O)c1ccccc1)NC(=O)NC1CCCCC1,2,-2,5,-1,0,9,.
Oc1ccc(-c2csc(Nc3ccccn3)n2)cc1O,40*,21,11,5,2,1,32*
CCCNC(=O)C1(C)CCN(C(=O)c2ccc(F)c(Cl)c2)C1 (stereo unspecified),.,.,.,.,-1,-11,.
CC1=CN2C(=N)/C(=C/c3ccc([N+](=O)[O-])o3)C(=O)N=C2S1,44*,-10,8,-2,0,-187,30*
COc1cc(-c2nnc(SCc3cc(=O)oc4cc(O)c(O)cc34)o2)cc(OC)c1OC,59*,28*,42*,4,3,3,75*
Cc1cccc(NC(=O)COC(=O)CN2CCCCCC2=O)c1C,2,-11,1,-4,2,5,.
